Measured values taken from PubChem BioAssay (NCI).
This is part of a sample that, as a whole, favours compounds with a hit. Of some 83,000 tested, about 20% had one in any assay.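 In brief: 96-well plates, 48 h treatment, single concentration, percent growth endpoint.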 Calls of active or inactive are those of the source. Rule for the calls: active = growth percent below 10; inactive = the rest.

Legend:
Assay in all cases: NCI-60 one-dose screen, 48 h (100 = growth as untreated, 0 = no growth, -100 = all killed)
NCI-H23 lung = conditions: 10 µM unless noted
NCI-H226 lung = conditions: 10 µM unless noted
NCI-H322M lung = conditions: 10 µM unless noted
HOP-62 NSCLC = conditions: 10 µM unless noted
NCI-H460 lung = conditions: 10 µM unless noted
786-0 renal = conditions: 10 µM unless noted
MDA-MB-231 breast = conditions: 10 µM unless noted
SF-268 CNS = conditions: 10 µM unless noted
SF-539 CNS = conditions: 10 µM unless noted
HCT-15 colon = conditions: 10 µM
U251 CNS = conditions: 10 µM unless noted
PC-3 prostate = conditions: 10 µM unless noted
SK-MEL-28 melanoma = conditions: 10 µM unless noted
SN12C renal = conditions: 10 µM unless noted
HS 578T breast = conditions: 10 µM unless noted
NCI/ADR-RES ovarian = conditions: 10 µM unless noted
SW-620 colon = conditions: 10 µM unless noted
MCF7 breast = conditions: 10 µM unless noted
HCT-116 colon = conditions: 10 µM unless noted
KM12 colon = conditions: 10 µM unless noted

Measured: growth

COc1cc(/C=C\c2cc(OC)c(OC)c(OC)c2)cc(N/C=C\C(=O)c2ccc(OC(F)(F)F)cc2)c1OC
active: NCI-H460 lung 4.92% | MDA-MB-231 breast -16.9% | SF-539 CNS -31.5% | HCT-15 colon 9.36% | NCI/ADR-RES ovarian 5.87% | HCT-116 colon 8.14%
inactive: NCI-H23 lung 26.2% | NCI-H226 lung 54.4% | NCI-H322M lung 42.4% | HOP-62 NSCLC 23.8% | 786-0 renal 34.3% | SF-268 CNS 41.7% | U251 CNS 14.8% | PC-3 prostate 42.6% | SK-MEL-28 melanoma 62.2% | SN12C renal 36.5% | HS 578T breast 29.4% | SW-620 colon 26.3% | MCF7 breast 17.2% | KM12 colon 16.6%

O=C(O)c1nn(Cc2ccc(Cl)cc2)c2ccccc12
inactive: NCI-H23 lung 105% | NCI-H226 lung 101% | NCI-H322M lung 127% | HOP-62 NSCLC 108% | NCI-H460 lung 105% | 786-0 renal 108% | MDA-MB-231 breast 107% | SF-268 CNS 109% | SF-539 CNS 102% | HCT-15 colon 102% | U251 CNS 100% | PC-3 prostate 98.7% | SK-MEL-28 melanoma 119% | SN12C renal 93.7% | HS 578T breast 105% | NCI/ADR-RES ovarian 112% | SW-620 colon 105% | MCF7 breast 99.7% | HCT-116 colon 103% | KM12 colon 109%

C[C@]12CC[C@H](OC3OC(O)C(O)C(O)C3O)C=C1CCC1C2CC[C@]2(C)[C@@H](c3ccc(=O)oc3)CC[C@]12O (some centres undefined)
active: NCI-H23 lung -68.9% | NCI-H226 lung -70.6% | NCI-H322M lung -71.8% | HOP-62 NSCLC -97.8% | NCI-H460 lung -80.1% | 786-0 renal -84.4% | MDA-MB-231 breast -72.1% | SF-268 CNS -99.4% | SF-539 CNS -83.1% | HCT-15 colon -81.8% | PC-3 prostate -12.2% | SK-MEL-28 melanoma -82.9% | SN12C renal -37.7% | HS 578T breast 9.56% | NCI/ADR-RES ovarian -71.2% | SW-620 colon -90.5% | MCF7 breast -64.3% | HCT-116 colon -95.3% | KM12 colon -93.8%
inactive: U251 CNS 104%

C[C@]12CCC(=O)CC1CC[C@@H]1C2CC[C@@]2(C)C1CC[C@@H]2OC(=O)CC[Se][Se]CCC(=O)O[C@H]1CCC2[C@@H]3CCC4CC(=O)CC[C@]4(C)C3CC[C@@]21C (some centres undefined)
inactive: NCI-H23 lung 102% | NCI-H226 lung 93% | NCI-H322M lung 84.1% | HOP-62 NSCLC 82.4% | NCI-H460 lung 95.9% | 786-0 renal 107% | MDA-MB-231 breast 94.3% | SF-268 CNS 94.1% | SF-539 CNS 103% | HCT-15 colon 97.4% | U251 CNS 81.3% | PC-3 prostate 89.4% | SK-MEL-28 melanoma 98.9% | SN12C renal 103% | HS 578T breast 52.9% | NCI/ADR-RES ovarian 92.9% | SW-620 colon 122% | MCF7 breast 80.8% | HCT-116 colon 95.5% | KM12 colon 103%

Cc1ccc(C[As+](c2ccccc2)(c2ccccc2)c2ccccc2)cc1
inactive: NCI-H322M lung 18.6% | 786-0 renal 13.5% | MDA-MB-231 breast 10.6% | SF-268 CNS 24.1% | SF-539 CNS 24.1% | HCT-15 colon 75.9% | U251 CNS 10.9% | SK-MEL-28 melanoma 37.2% | HS 578T breast 21% | NCI/ADR-RES ovarian 99.2% | SW-620 colon 11.9%
active: NCI-H23 lung -11.1% | NCI-H226 lung 8.52% | HOP-62 NSCLC 9.44% | NCI-H460 lung 2.34% | PC-3 prostate 7.95% | SN12C renal 3.83% | MCF7 breast 9.14% | HCT-116 colon 2.52% | KM12 colon 3.2%

O=C(NCCNC(=O)c1ccc([As](O)O)cc1)c1ccc([As](O)O)cc1
inactive: NCI-H23 lung 93% | NCI-H226 lung 109% | NCI-H322M lung 102% | HOP-62 NSCLC 105% | NCI-H460 lung 99.7% | 786-0 renal 114% | MDA-MB-231 breast 106% | SF-268 CNS 103% | SF-539 CNS 102% | HCT-15 colon 107% | U251 CNS 103% | PC-3 prostate 94.6% | SK-MEL-28 melanoma 111% | SN12C renal 113% | HS 578T breast 91.7% | NCI/ADR-RES ovarian 101% | SW-620 colon 94.7% | MCF7 breast 99.7% | HCT-116 colon 101% | KM12 colon 99.8%

CC(C)[C@]12O[C@H]1[C@@H]1O[C@]13[C@]1(O[C@H]1C[C@H]1C4=C(CC[C@@]13C)C(=O)OC4)[C@@H]2OC(=O)OC(C)(C)C
inactive: NCI-H226 lung 12.6% | HOP-62 NSCLC 16.6% | 786-0 renal 11.9% | MDA-MB-231 breast 21.8% | U251 CNS 15.5% | PC-3 prostate 19.8% | SN12C renal 20% | MCF7 breast 18.5%
active: NCI-H23 lung -28% | NCI-H322M lung 3.68% | NCI-H460 lung 2.11% | SF-268 CNS -2.29% | SF-539 CNS -20.2% | HCT-15 colon 8.8% | SK-MEL-28 melanoma -1.69% | HS 578T breast -6.44% | NCI/ADR-RES ovarian -2.52% | SW-620 colon 1.09% | HCT-116 colon 4.76% | KM12 colon 2.1%

C[C@@H]1O[C@@H](O[C@H]2CC[C@@]3(C)[C@H](CCC4[C@@H]3C(O)C[C@]3(C)[C@@H](c5ccc(=O)oc5)CC[C@]43O)C2)[C@H](O)[C@H](O)[C@H]1O (some centres undefined)
active: NCI-H23 lung -78.5% | NCI-H226 lung -84.2% | NCI-H322M lung -73.9% | HOP-62 NSCLC -100% | NCI-H460 lung -80.7% | 786-0 renal -94.1% | MDA-MB-231 breast -63.7% | SF-268 CNS -63.1% | HCT-15 colon -74.5% | U251 CNS -97.9% | PC-3 prostate -33.3% | SK-MEL-28 melanoma -96.1% | SN12C renal -25.3% | HS 578T breast -9.52% | NCI/ADR-RES ovarian -66.8% | SW-620 colon -79% | MCF7 breast -59.4% | HCT-116 colon -79.9% | KM12 colon -94.2%
